HIF-2a block: HIF-2a reporter inhibitors, primary screen, luminescence, 786-0 RCC cells. 786-0 RCC cells HIF-2a reporter, luciferase luminescence, overnight. inhibition, % at 18.8 µM. 360,000 compounds, 0.72% hits;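 active means inhibition of the luminescence signal of 40% or more relative to plate controls, in a single-dose primary screen at 18.75 µM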
Shn3 inh set2: reduction of Shn3 3'UTR firefly luciferase signal, primary screen, Schnurri-3 inhibitor project, cell-based, Clone20 osteoblasts, set 2; Clone20 osteoblast Shn3 3'UTR firefly luciferase, 24 h; inhibition, % at 12.5 µM; 360,000 compounds, 0.52% hits; AID 588674, 2011;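 active means mean inhibition of at least 75% with every replicate also reaching 75%; inconclusive means mean inhibition at least 75% but some replicate below; inactive means mean inhibition below 75%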;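 further: 0% = median of neutral control wells and 100% = pilot-screen positive control compound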
CF NFkB block: inhibitors of PAF-induced NF-kB signaling, primary screen, cell-based, GFP fluorescence, uHTS. 360,000 compounds, 0.86% hits. AID 588850, 2011. inhibition, % at 5 µM. KKLEB NF-kB-GFP reporter, GFP fluorescence overnight;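 active means at least 50% inhibition at 5 µM, scaled per plate between neutral and stimulator controls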;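 further: PAF is a Pseudomonas aeruginosa culture filtrate used as stimulus; plate controls were PAF-stimulated DMSO wells for no effect and unstimulated DMSO wells for full effect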
KKLEB cytotox: cytotoxicity in KKLEB CF airway cells, primary screen, cytotoxicity control for CF NF-kB inhibitor project, cell-based, uHTS, fluorescence assay plates; KKLEB CF airway cells viability, ATPlite luminescence, overnight; active compounds read low; cells stimulated with P. aeruginosa culture filtrate; activity change (cytotoxicity), % at 5 µM; 360,000 compounds, 0.36% hits; AID 602141, 2011;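 active means corrected activity change at or below -50% at 5 µM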
Peg3 prom inh: Peg3 promoter-driven luciferase inhibitors, primary screen, cell-based, HeLa, luciferase luminescence; 360,000 compounds, 1.7% hits; inhibition, % at 20 µM; HeLa PEG-Prom luciferase reporter, overnight;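 active means inhibition of at least 50% at 20 µM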
TRPM1 prom inh: inhibitors of MITF-dependent TRPM1 promoter reporter, primary screen, cell-based, SK-MEL-5, single point, luciferase. 330,000 compounds, 0.83% hits. AID 488899, 2010. SK-MEL-5 TRPM1 promoter luciferase, 24 h. inhibition, % at 12.5 µM;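 active means mean inhibition across replicates of 60% or more, whatever share of single replicates reaches that level; inconclusive means some that reach 60%, reason not given; inactive means mean inhibition across replicates below 60%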
The depositor's hits bear a star; u = inconclusive; x = no result given; ! = not confirmed by another sample. Hits are enriched below; roughly 2.8% of the tested compounds scored in any of these assays.

SMILES	HIF-2a block	Shn3 inh set2	CF NFkB block	KKLEB cytotox	Peg3 prom inh	TRPM1 prom inh
COc1ccc(-n2c(-c3ccc(Cl)cc3)c[n+]3c2CCc2ccccc2-3)cc1	33.6	75.6	-9.4	-11.8	15.9	45.2
COC(=O)c1cnc(Nc2nc(C(N)Cc3ccccc3)cs2)nc1C(F)(F)F (configuration not stated)	-15.1	-11.9	-3.6	-13.8	52.0*	x
Cc1cc[n+](CC[n+]2ccc(C)cc2)cc1	6.4	5.0	-7.4	1.7	-3.2	12.1
COc1cc(NC(=O)c2cc3nc(-c4ccccc4)cc(-c4ccccc4)n3n2)cc(OC)c1OC	17.2	79.5	28.8	-4.8	57.1*	2.5
O=[N+]([O-])c1cc([N+](=O)[O-])c2c(=Nc3ccccc3)n(-c3ccccc3)n(O)c2c1	-13.5	-6.7	-46.7	-4.4	9.7	61.1*
CCCCCCN1C[C@H](n2cc(-c3ccc(F)cc3)nn2)[C@@H](O)C[C@@H]1c1ccc(C)cc1	2.3	24.1	18.7	-6.0	22.8	x
COc1cccc(OCCCn2cc(/C=C3/C(=N)N4C=C(C)SC4=NC3=O)c3ccccc32)c1	-22.1	22.8	3.9	-23.3	35.2	-9.5
Cc1sc2ncnc(NC3CCN(Cc4ccccc4)CC3)c2c1C	26.4	87.8*	9.0	-4.7	12.3	-1.0
CCc1ccc(C(=O)/C=C/Nc2ccc(S(=O)(=O)Nc3cnc4ccccc4n3)cc2)cc1	3.2	-3.2	-3.5	-18.4	-12.0	-21.3
Cc1c(C(=O)Nc2ccc(S(=O)(=O)N(C)C3CCN(C)CC3)cc2)oc2ccccc12	-23.8	-10.1	5.3	1.2	89.3*	-7.8
CCC(NC(=O)Cc1c(C)c2cc3c(cc2oc1=O)OC(C)(C)CC3)C(=O)O (configuration not stated)	-29.5	-14.7	4.5	-1.8	-19.3	x
C=CCn1c(NCc2ccc(OC)cc2O)nc2ccccc21	-168.7	-3.6	12.5	-7.3	-151.2	-44.2
Cc1ccc(-c2nnc(SCCC(=O)N3CCOCC3)o2)cc1	-4.4	-11.4	-19.8	0.3	-93.7	1.0
CCOC(=O)c1ccc(Nc2cc(C)nc(N3CCOCC3)n2)cc1	10.7	-3.6	18.1	-5.9	54.8*	-11.4
CCCN1C(=O)S/C(=C\c2ccc(N3CCOCC3)o2)C1=O	-177.9	89.2*	-7.3	12.3	-169.2	-56.6
Cc1oc(-c2ccc(Cl)cc2)nc1CN1CCC(C(=O)NCCCN2CCCC(C)C2)CC1 (configuration not stated)	-6.0	-16.2	5.4	-13.4	43.2	95.9*
CCOC(=O)c1ccc2nc(NC(C)=O)sc2c1	-213.1	-64.0	7.2	-8.2	-211.3	-38.4
COc1cc(/C=N/NS(=O)(=O)c2ccc(C)cc2)ccc1OCc1cccc(C(=O)O)c1	31.8	68.5	-4.2	-5.6	-2.1	77.7*
Cc1ccccc1SCC(=O)OCC(=O)NCc1ccccc1	9.4	-6.5	24.3	-12.4	-4.2	-5.5
COCCSc1ccccc1C(=O)N1CCN(Cc2ccccc2)CC1	18.2	-0.6	-0.5	-2.8	1.6	11.0
COC(=O)C1=C(C(=O)OC)[C@@H]2N(C)c3ccccc3[C@@]23C[C@@H](C(=O)OC)N(C(=O)c2ccc(Br)cc2)C3=N1	0.9	55.7	43.9	-6.4	82.3*	10.6
O=C(OCC(=O)N1CCOCC1)c1ccc(Cl)cc1[N+](=O)[O-]	-27.0	-15.2	-4.8	-17.4	-16.3	-8.7
Cc1c(C(C)C[C@H](C)O)oc(=O)c2c1Oc1c(C)c(C(C)C[C@H](C)O)oc(=O)c1C2 (some centres not stated)	15.4	12.1	-17.4	9.9	-3.6	7.4
CCCS(=O)(=O)c1nnnn1-c1cccc(OC)c1	-42.3	98.6*	90.3*	-25.4	102.0*	70.1*
COc1ccc(OC)c2cc3ccccc3cc12	-28.9	11.7	-52.6	-3.0	54.9*	26.9
SMILES	HIF-2a block	Shn3 inh set2	CF NFkB block	KKLEB cytotox	Peg3 prom inh	TRPM1 prom inh
CC1(C(=O)NCc2cccc3ccccc23)CCN1Cc1cc2ccccc2o1 (configuration not stated)	-14.2	23.4	29.2	-28.8	5.3	x
O=C(CN(c1ccc(Cl)cc1)S(=O)(=O)c1ccc(Cl)c([N+](=O)[O-])c1)NCCc1ccc(F)cc1	28.5	15.2	-4.9	-2.6	95.4*	69.6*
NC(Cc1ccc(F)cc1)c1csc(Nc2cc(NCc3ccco3)ncn2)n1 (configuration not stated)	13.7	0.2	22.8	-21.0	70.3*	x
COc1cccc2sc(N(CCCN(C)C)C(=O)c3ccc(S(=O)(=O)N4CCCc5ccccc54)cc3)nc12	9.9	-12.0	4.9	-16.4	53.6*	18.6
Cc1cccc2c1c1ccc3c(c1n2C)C(=O)C=CC3=O	6.0	50.9	0.4	-1.4	93.3*	93.8*
CCN(CC)S(=O)(=O)c1ccc(-c2nnc(SCC(=O)N3CCOCC3)o2)cc1	0.5	-7.3	9.5	-2.0	2.0	-1.6
Cc1[nH][nH]c(=O)c1C(c1c(C)[nH][nH]c1=O)c1cn(Cc2ccccc2Cl)c2ccccc12	13.7	4.9	68.5*	-37.2	55.9*	27.5
COC(=O)c1ccc(/C=C/c2nc3ccccc3c(=O)[nH]2)cc1	-76.0	-64.3	0.7	-3.5	-86.5	-66.1
COc1ccc(NC(=O)CN(C)C(=O)c2cccc(S(=O)(=O)N3CCN(Cc4ccccc4)CC3)c2)cc1	5.4	57.3	-15.8	2.9	-7.4	9.5
COC(=O)c1sccc1NC(=O)c1c(Cl)cnn1C	-7.4	20.1	-2.3	-2.3	8.4	5.1
CCCOc1ccc2oc(=O)c3c(c2c1)CCCN3C(=O)CN1CCN(c2ncccn2)CC1	3.7	93.6*	-22.8	-5.1	14.7	0.7
Cc1cccc[n+]1CCCCCCCCCC[n+]1ccccc1C	7.5	7.7	6.4	0.0	-4.3	11.4
COc1ccccc1NC(=O)C(C)Sc1nc(-c2ccccc2)cn1N (configuration not stated)	-13.6	-7.2	9.7	-15.3	9.6	5.2
NC(=O)Nc1ccc(C(=O)OCC(=O)N2CCCC2=O)cc1	5.6	-5.3	16.1	0.6	-11.8	x
CCOc1ccc(-c2cc(C(=O)NCCCn3ccnc3)c3ccccc3n2)cc1	-150.9	-15.9	6.7	5.2	-56.6	-57.1
CCOC(=O)/C(C)=N/NC(=O)c1ccc([N+](=O)[O-])cc1	16.1	-17.3	1.2	8.5	3.6	-12.7
CCCCCCc1cc2cc(/C(N)=N/NC(=O)c3ccncc3)c(=O)oc2cc1O	8.8	16.9	21.8	-1.8	19.8	9.3
COc1nc(-c2ccc(Cl)cc2Cl)nc2ccccc12	-85.6	-18.4	-20.6	0.0	-24.5	0.3
Cc1ccc(-n2nc3c(=O)n(CC(=O)NCCC4=CCCCC4)nc(C)c3c2C)cc1	-8.1	27.5	-10.7	9.8	12.6	33.6
CS(=O)(=O)c1nc(-c2ccccc2)cc(C(F)(F)F)n1	93.8*	95.1*	94.9*	-72.9*	104.0*	94.6*
CC1=C(C(=O)OCc2ccc3c(c2)OCO3)C(c2ccccc2OCc2ccccc2)NC(=O)N1 (configuration not stated)	29.1	28.8	26.0	-2.7	14.8	9.6

Assay outcomes: PubChem, several laboratories
